Out of some 360,000 compounds screened, about 3,600 (1%) were called active. Only a selection was taken, and actives are over-represented in it overall. Unmarked numbers belong to inactive results.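 The calls were made as follows: active = compounds whose plate-normalised and pattern-corrected inhibition of the luciferase reporter signal at the single screening dose is 50% or more; inactive = the rest.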

We go through 87 molecules from PubChem BioAssay AID1347056 (Sanford-Burnham Center for Chemical Genomics, 2019).

A short description of this test: inhibitors of TROY-driven NF-kB signaling, primary screen, Q293 LMP1-TROYcd cells, NF-kB luciferase, uHTS (AID 1347056). Conditions: Q293 LMP1-TROYcd NF-kB luciferase reporter, 4 h; at 10 µM; stronger effect = higher value.
Regarding `[O-][n+]1c2c(nn1-c1ccc(Cl)c(Cl)c1)-c1nonc1CC2`, the inhibition is 10.8%.
For `COc1cc2c(cc1OC)CN(C(=O)c1ccc(S(=O)(=O)N3CCCCCC3)cc1)CC2`, the inhibition was -2.54%.
The same measure for `COC(=O)Cc1[nH]n(-c2nc3ccccc3s2)c(=O)c1C(C)=Nc1ccc(OC)cc1`: 54.6% (active).
For `CCOC(=O)Cc1c(C)nc2c(C#N)c(C)nn2c1C`, the inhibition is 10.1%.
For the molecule `CSc1ncccc1C(=O)Nc1ccc2c(c1)OCO2`, the inhibition is -13.6%.
Next, `Cc1ccnc(NC(=O)CCNS(=O)(=O)c2ccc(C)c(C)c2)c1`: 29.5%.
Next, `COc1ccc(CCN2C(=O)c3[nH]nc(-c4ccccc4O)c3C2c2ccc(C)cc2)cc1OC` (configuration not stated): 22.8%; `COCCNc1ncnc2c1ncn2[C@H]1CN(Cc2ccc(OC)cc2)C[C@@H](CO)O1`: -16.1%.
The same measure for `O=C(Nc1cccnc1)c1ccc(Cl)cc1[N+](=O)[O-]`: -20.1%.
`COc1ccc(-c2nc3ccc(Br)cn3c2Cc2ccc(C)cc2)cc1OC`: the inhibition was -36.6%.
Next, `CC1O[C@@H](OC2C(O)C(C)O[C@H](OC(=O)[C@]34CCC(C)(C)C[C@H]3C3=CCC5[C@@]6(C)CC(O)C(O[C@@H]7OC(CO)C(O)[C@@H](O)[C@@H]7O)[C@@](C)(C(=O)O)C6CC[C@@]5(C)[C@]3(CO)CC4)C2O[C@H]2OC(C)[C@@H](O[C@@H]3OCC(O[C@@H]4OC(CO)C(O)[C@H](O)C4O)[C@@H](O)[C@@H]3O)[C@H](O)C2O)C(O)C(O)C1O` (some centres not stated): 5%.
The same measure for `CCOC(=O)/C(C#N)=C\c1c(C)cc(C)c(COC(C)=O)c1C`: -28.3%; for `CC(NCC(=O)Nc1cc(Cl)cc(Cl)c1)c1ccccc1` (configuration not stated): 17.5%.
Regarding `O=C(Nc1ccccc1F)c1ccc(Cn2cc(Br)cn2)cc1`, the inhibition is -34.2%.
For the molecule `CCN(CCCNC(=O)c1ccc2c(c1)NC(=O)CN2C)c1cccc(C)c1`, the inhibition is 71.7% (active).
Next, `Cc1nc2sccn2c(=O)c1S(=O)(=O)NCCc1ccccc1`: -4.17%; `CC(C)(C)C(=O)Nc1ccc(C(=O)N/N=C/c2ccccc2OC(=O)c2ccc(Cl)cc2Cl)cc1`: -17%; `COc1ccc(/C(C)=N/N2CCOCC2)c(O)c1`: 6.68%.
For `Cc1ccccc1N1CCN(Cc2nc(Cc3ccccc3F)no2)CC1`, the inhibition is -8.4%.
On to `Cc1ccc(OCCCC(=O)NC(C)c2ccccc2)c(C)c1` (configuration not stated), for which the inhibition was -19.3%.
The same measure for `COC(=O)c1sccc1NS(=O)(=O)c1ccc(F)cc1F`: 10.6%; for `CCc1nc2ccc(C(=O)N3CCN(S(=O)(=O)CC)CC3)cn2c1N(C=O)CCC(C)C`: 0.5%.
Next, `COc1ccc(-c2cc3c(c4c2ccn4C)C2CCC3C2)cn1` (configuration not stated): 8.35%.
The same measure for `COc1cc2c(C(=O)O)c(C)n(C)c2c2ccccc12`: 6.89%; for `CN(C(=O)COc1ncnc2c1cnn2-c1ccccc1)C1CCCCC1`: 11.5%.
As to `O=C(NCCOc1ccccc1F)Nc1ccc(Br)cc1`, the inhibition was -33.8%.
`COc1ccc(-n2ncc3c(SCC(=O)NNC(C)=O)ncnc32)cc1`: the inhibition was -14.8%.
The same measure for `Cc1ccc(OCC(=O)c2cc(C)n(Cc3ccco3)c2C)c([N+](=O)[O-])n1`: -2.73%; for `CCOc1ccc2c(c1)c(=O)c(S(=O)(=O)c1ccc(C)cc1)cn2CC`: 0.7%; for `O=C(Nc1ccc(Cl)cc1)c1cc2nc(C3CC3)cc(C(F)(F)F)n2n1`: -25.1%.
Next, `c1ccc(COc2nsnc2N2CCOCC2)cc1`: 11%; `OCCNc1nc(Nc2ccc(Cl)c(Cl)c2)nc2ccccc12`: 68.4% (active); `O=C1CSC(=S)N1c1ccc(Cl)c(Cl)c1`: 33.2%.
Next, `Oc1cccc2ccc(/C=C/c3ccc(Br)s3)nc12`: 45.8%; `CN(C)C(=O)c1cccc(-c2cnc3sc(NCc4ccc5c(c4)OCO5)nn23)c1`: 51.8% (active).
Consider `O=C(Nc1cc(S(=O)(=O)N2CCOCC2)ccc1OCC(F)(F)F)c1ccc(N2CCCC2=O)cc1`, for which the inhibition was 1.27%.
On to `C#CCNC(=O)[C@H](Cc1ccc(C(=O)c2ccccc2)cc1)NC(=O)OC(C)(C)C`, for which the inhibition was 5.88%.
The same measure for `COc1cc2cc(C(=O)N/N=C/c3cccc(OC)c3OC)[nH]c2cc1OC`: 69.2% (active); for `CC(=O)c1ccc(N2CCN(S(=O)(=O)c3ccc4c(c3)CC(=O)N4C)CC2)cc1`: -27.6%.
For the molecule `COc1cc([C@H](Cc2ccccc2)NC(C)=O)oc(=O)c1`, the inhibition was -27%.
Turning to `CCOC(=O)C1(C)CCCN(C(=O)c2ccc(F)c(Cl)c2)C1` (configuration not stated), the inhibition is 2.88%.
The same measure for `CCNS(=O)(=O)c1ccc(CCC(=O)N2CCN(c3cc(Cl)ccc3C)CC2)cc1`: 26.1%; for `Cc1nn(C(C)(C)C)c(OC(=O)CC(C)C)c1S(=O)(=O)c1ccccc1`: 12.4%.
`COc1ccc(-c2c(C)cc3oc(=O)cc(-c4ccccc4)c3c2C)cc1OC`: the inhibition was 1.76%.
Regarding `CC(=O)Nc1ccc(/C(C)=N/NC(=O)CN(c2ccccc2Br)S(C)(=O)=O)cc1`, the inhibition was 8.85%.
Consider `Cc1ccc2occ(/C=N/NC(=O)c3ccccc3C)c(=O)c2c1`, for which the inhibition is 57.9% (active).
With `Cc1cc(Cl)c(S(=O)(=O)Nc2ccc3c(c2)OCCO3)cc1OCC(N)=O`, the inhibition was 77.5% (active).
With `O=C(/C=C/c1ccc(Cl)c([N+](=O)[O-])c1)c1cccnc1`, the inhibition was 64.6% (active).
Next, `CC(NC(=O)c1ccc(S(=O)(=O)Nc2ccccc2)cc1)c1ccc(S(N)(=O)=O)cc1` (configuration not stated): 2.55%; `CC(C)CN(C(=O)CN1CCN(S(=O)(=O)c2ccccc2)CC1)c1c(N)n(CC(C)C)c(=O)[nH]c1=O`: 3.32%; `c1ccc(CSc2ncnc3c2sc2nc(N4CCOCC4)c4c(c23)CCCC4)cc1`: 60.3% (active).
The same measure for `CCOC(=O)C(=Cc1ccccc1OC)C(=O)OCC`: 36.4%.
The same measure for `Cc1cccnc1C(NC(=O)C1CCN(Cc2ccc(Cl)c(Cl)c2)CC1)c1ccc(Cl)cc1` (configuration not stated): 4.08%.
Consider `O=C(CN1C(=O)/C(=C\c2ccccc2F)SC1=S)Nc1nc2ccccc2s1`, for which the inhibition is 68.3% (active).
For `Cc1cc(Cl)c(S(=O)(=O)N(C)C)cc1OCC(N)=O`, the inhibition was 0.31%.
Regarding `CC1=NN(C(=O)CCCc2ccccc2)C(O)(C(F)(F)F)C1` (configuration not stated), the inhibition was 6.41%.
Turning to `O=C(Cn1cnc2ccccc2c1=O)Nc1cccc(S(=O)(=O)N2CCCCC2)c1`, the inhibition is 6.2%.
Next, `CCS(=O)(=O)N1Cc2ccccc2CC1C(=O)Nc1nc2ccc(F)cc2s1` (configuration not stated): 42.9%.
Regarding `CCCNC(=O)c1c(Cl)cnn1-c1ccc(C)cc1`, the inhibition was -51.1%.
As to `CCNC(=S)N(CCN(CC)CC)Cc1cc2cc3c(cc2[nH]c1=O)OCO3`, the inhibition was 7.05%.
As to `C=CCC[C@@H](Cc1ccc(F)cc1)C(=O)O[C@H](CNC(=O)[C@H](CC=C)CC(=O)N(CCO)Cc1ccccc1)c1ccccc1`, the inhibition is 46.6%.
Next, `Cc1ccc(N/C=C/C(=O)c2ccccc2)cc1C`: 56.6% (active).
`O=C(NCCN1CCOCC1)/C(=C/c1ccc(F)cc1)NC(=O)c1ccccc1`: the inhibition was -11.7%.
Take `O=C(CSc1ncnc2scc(-c3ccccc3)c12)NCc1ccc2c(c1)OCO2`: the inhibition is 22.3%.
Next, `CCCn1c(C(Cc2ccccc2)NC(=O)COC)nc2ccccc21` (configuration not stated): -16.1%.
The same measure for `C=CCn1c(C)cc(C2=NNC(=NCC)SC2)c1C`: 88% (active); for `CCCCC(=O)Nc1ccc2c(c1)C(=O)NC2=O`: 10.3%.
Regarding `O=C(NCc1cccs1)c1cc(-c2ccccn2)nc2ccc(Br)cc12`, the inhibition was -12.5%.
Next, `CN1C(=O)CC(c2ccccc2)C1=O` (configuration not stated): 0.86%; `CCC(=NC1CC(C)(C)NC(C)(C)C1)C1=C(O)CC(C)(C)CC1=O`: -0.72%.
Next, `COc1ccc(C(=O)NC2CCCc3c2cnn3-c2cccc(C)c2C)c(OC)n1` (configuration not stated): 55.4% (active); `COCc1cc(C)nc(Nc2cc(C)ccc2C)c1C#N`: 0.76%.
Take `CC(=O)N1N=C(c2ccncc2)OC1(Cc1ccccc1)Cc1ccccc1`: the inhibition is 5.47%.
The same measure for `O=C(CSC(=S)N1CCOCC1)c1ccccc1`: 50.2% (active).
As for `CCCn1c(C)cc(C(=O)COC(=O)c2c(C)nn(-c3ccccc3)c2C)c1C`, the inhibition was -3.58%.
Take `COc1ccc(OC)c(C(O)c2nc3ccccc3n2C)c1` (configuration not stated): the inhibition was -7.8%.
`O=C(CN1C(=O)c2ccccc2S1(=O)=O)N1CCc2ccccc21`: the inhibition is 89.1% (active).
The same measure for `CSc1ccccc1C(=O)Nc1cccc(C(C)=O)c1`: 8.76%; for `Cc1ccc(S(=O)(=O)N(CC(O)CN2C(=O)NC(C)(C)C2=O)c2cccc([N+](=O)[O-])c2)cc1` (configuration not stated): 4.48%; for `CN(C(=O)CN1C(=O)S/C(=C\c2ccccc2F)C1=O)C1CCS(=O)(=O)C1` (configuration not stated): 6.08%.
In the case of `CNc1cc(-c2c(OC)cccc2OC)ncn1`, the inhibition is -15.5%.
Take `Fc1ccc2[nH]c3c(N4CCSCC4)ncnc3c2c1`: the inhibition is 59.8% (active).
Next, `C/C(=N\NS(=O)(=O)c1ccc(Cl)cc1)c1ccc(NC(=O)c2ccco2)cc1`: -42.5%; `CC(=O)Nc1cccc(C(=O)OCC(=O)NCc2cc(C)c(O)c(C)c2)c1`: -29%; `N#Cc1cccc(NC(=O)COC(=O)c2ccccc2C(=O)c2ccc(Cl)c([N+](=O)[O-])c2)c1`: 66.1% (active).
Next, `COc1ccc(-n2nnnc2SCC(=O)NCc2cccs2)cc1`: -11.6%.
Next, `CCN1CCN(C(=O)CCN2C(=O)c3ccccc3C2=O)CC1`: 13.8%.

In general, inhibition refers to the change of the read-out against control, counted positive when it falls.
